Compounds without any hit were thinned out: in the full panel of roughly 83,000, 20% have a hit.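 96-well plates, one dose, 48 hours. Percent growth reported; active if below 10.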 The source made the active and inactive calls.
Experiments:
Assay in all cases: NCI-60 one-dose screen, 48 h (100 = growth as untreated, 0 = no growth, -100 = all killed)
Settings in all cases: 10 µM unless noted
[1] = system: T-47D breast
[2] = system: BT-549 breast
[3] = system: MDA-MB-435 melanoma
[4] = system: SW-620 colon
[5] = system: MCF7 breast
[6] = system: HCT-116 colon
[7] = system: HCC-2998 colon
[8] = system: KM12 colon

Measured: growth

COc1cccc2cc(-c3cc4ccccc4[nH]3)/c(=N\NC(=O)c3ccc(Cl)cc3)oc12
inactive: [1] 13.3% | [2] 58.3% | [3] 44.7% | [4] 38.3% | [6] 21.8% | [7] 69% | [8] 28.2%
active: [5] 8.32%

Cc1noc(C)c1CSc1nc2ccccc2n1-c1ccccc1
inactive: [1] 93.8% | [2] 87.5% | [3] 100% | [4] 94.5% | [5] 94.9% | [6] 92.9% | [7] 112% | [8] 101%

Cn1cc(-c2nc(N)nnc2-c2c[nH]c3ccccc23)c2cc(Br)ccc21
inactive: [1] 31.2% | [2] 32.9% | [4] 18.2% | [5] 18.1% | [6] 20.3% | [7] 57.6% | [8] 18.1%
active: [3] -37.6%

N#Cc1cccc(CN2CCc3ncn(Cc4ccc(Cl)cc4)c(=O)c3C2)c1
inactive: [1] 30.7% | [2] 29.7% | [3] 18.4% | [4] 33.2% | [5] 15.5% | [6] 19.5% | [7] 13.9% | [8] 29.7%

CC/C(=C/c1c(O)cccc1OC)c1ccc2c(OC)cccc2[o+]1
inactive: [1] 106% | [2] 98.5% | [3] 97.7% | [4] 101% | [5] 86.4% | [6] 104% | [7] 106% | [8] 98.9%

NC(N)=Nc1ccc(Oc2cccc(Nc3cccc(C(F)(F)F)c3)c2)cn1
active: [3] -20.6% | [4] -79.1% | [5] -69.1% | [6] -76.8% | [7] -91.9% | [8] -82.8%
inactive: [1] 37.3% | [2] 61.2%

Cc1ccc(NC(=O)N[C@@H](Cc2cc(F)cc(F)c2)C(=O)NC2C(=O)N3C[C@H](O)C[C@H]3C(=O)N3CCCC[C@H]3C(=O)N[C@@H](CO)C(=O)N3C[C@H](C)C[C@H]3C(=O)O[C@H]2C)c(F)c1 (stereo not given in full)
inactive: [1] 32.5% | [2] 43.5% | [3] 23.1% | [4] 44.6% | [5] 18.1% | [6] 18.1% | [7] 31.2% | [8] 45.3%

C[C@H](CCC(=O)NCc1ccc(C(=O)Nc2ccccc2N)cc1)[C@H]1CC[C@H]2[C@@H]3[C@@H](O)C[C@@H]4C[C@H](O)CC[C@]4(C)[C@H]3CC[C@]12C
inactive: [1] 48% | [2] 54.1% | [3] 60.2% | [4] 56% | [5] 45.7% | [6] 31.2% | [7] 89.5% | [8] 64%

Cn1ccnc1C(=O)/C=C/c1ccc(CNC(=O)c2ccc(Cl)cc2)cc1
inactive: [1] 34% | [2] 16.5% | [3] 22.6% | [5] 10.5% | [7] 13.1%
active: [4] 9.22% | [6] -1.09% | [8] 9.07%

O=C(Nc1nonc1-c1ccccc1)c1ccc(C(F)(F)F)cc1
inactive: [1] 76% | [2] 85.5% | [3] 82.7% | [4] 94.6% | [5] 72.3% | [6] 86.2% | [7] 101% | [8] 97.4%

COC(=O)C1(C)CCC[C@]2(C)[C@H]3C[C@H]4C(C(C)C)=C[C@]3(CC[C@@H]12)[C@H]1[C@@H]4[C@@H](OC(=O)c2ccco2)CC[C@@H]1OC(=O)c1ccco1 (stereo not given in full)
inactive: [1] 98.9% | [2] 99.8% | [3] 104% | [4] 102% | [5] 98.3% | [6] 110% | [7] 108% | [8] 105%

CC(=O)O[C@@H]1C(=O)N(c2cnccn2)[C@H]1c1ccccc1[N+](=O)[O-]
inactive: [1] 85.2% | [4] 20.1% | [5] 15.5% | [7] 31.5%
active: [2] -13.3% | [3] -38.7% | [6] -14.2% | [8] -2.26%

NC(N)=Nc1ccc(Oc2cccc(NC(N)=Nc3ccc(I)cc3F)c2)cc1
inactive: [1] 75.3% | [2] 87.6% | [3] 85% | [4] 89.5% | [5] 63.3% | [6] 90.5% | [7] 102% | [8] 79.3%

O=C(CCn1c[n+](CC(=O)c2ccc(-c3ccccc3)cc2)c2ccccc21)Nc1cccc2cccnc12
inactive: [1] 21.6% | [2] 53.7% | [3] 32.2% | [4] 65.2% | [5] 19.8% | [6] 56% | [7] 38.9% | [8] 14.5%

Cc1ccc(-c2cc3nc(C(Cl)Cl)nc(-c4ccco4)n3n2)cc1
inactive: [1] 21.2% | [2] 86.5% | [3] 18.1%
active: [4] 8.55% | [5] 3.51% | [6] 1.68% | [7] -50% | [8] -21.3%

O=S(=O)(NCCCNc1nccc(-n2cnc3ccccc32)n1)c1ccc(C(F)(F)F)cc1
inactive: [1] 44.7% | [2] 88.2% | [3] 93.4% | [4] 106% | [5] 83.4% | [6] 75.9% | [7] 112% | [8] 79.8%

CC(=O)N(C)C1CCc2c(sc(NC(=O)c3ccc(C(C)(C)C)cc3)c2C(N)=O)C1 (stereo not given)
inactive: [1] 74% | [2] 88.2% | [3] 83.7% | [4] 58.2% | [5] 59.8% | [6] 65.1% | [7] 108% | [8] 64.9%

C#Cc1nc(/C=C/C(=O)c2nccn2C)cs1
active: [1] -23.4% | [2] -59.1% | [3] 1.27% | [4] -24.9% | [5] -30% | [6] -48.8% | [7] -83.1% | [8] -43.5%

O=C(CCn1cc[n+](CC(=O)c2ccc(-c3ccccc3)cc2)c1)Nc1cccc2cccnc12
inactive: [1] 42.4% | [2] 57.2% | [3] 87.2% | [4] 85.8% | [5] 58% | [6] 84.5% | [7] 68.4% | [8] 42.9%

O=C(CN1CCN(c2cc(=O)[nH]c3ccc(F)cc23)CC1)Nc1ccc(Cl)cc1
inactive: [1] 66.3% | [2] 47.6% | [3] 96% | [4] 93.8% | [5] 58.8% | [6] 57.6% | [7] 92.3% | [8] 91.6%

C=C(C)[C@@H]1CC[C@]2(C(=O)NCCCCCN(CCC#N)CCC#N)CC[C@]3(C)[C@H](CC[C@@H]4[C@@]5(C)CCC(=O)C(C)(C)[C@@H]5CC[C@]43C)[C@@H]12
inactive: [1] 106% | [2] 92.9% | [3] 99.7% | [4] 97.4% | [5] 86.2% | [6] 95.5% | [7] 110% | [8] 101%

CS(=O)(=O)Nc1cc(-c2ccc3ncc(C#N)c(Nc4cccc(Cl)c4F)c3c2)cnc1Cl
active: [1] -8.48% | [2] -4.23% | [3] 3.99% | [4] 4.99% | [5] 3.98% | [6] -14.8% | [7] -22.1% | [8] 3.37%

O=C(CSc1nc2ccccc2c(=O)n1-c1ccccc1)Nc1cccc(C(=O)/C=C/c2ccccc2Cl)c1
inactive: [1] 91.2% | [2] 118% | [3] 97.9% | [4] 91.7% | [5] 54.1% | [6] 20.2% | [7] 108% | [8] 100%

O=S(=O)(NCCNc1nccc(-n2cnc3ccccc32)n1)c1ccc(C(F)(F)F)cc1
inactive: [1] 22.3% | [2] 53.1% | [3] 64.4% | [4] 83.5% | [5] 34.9% | [6] 40.1% | [7] 80.5% | [8] 58.7%

CCNC(=O)N1CCc2cc(OC)c(OCCc3ccc(OC)c(N)c3)cc2C1c1cc(C)c(C)cc1C (stereo not given)
inactive: [1] 52.6% | [2] 25.6% | [3] 17.2% | [4] 15.7% | [5] 22.7% | [6] 17.3% | [7] 49.2% | [8] 33.8%

COc1cc2nc(Cl)nc(Nc3cccc(C4=Nc5c(N)nc(N)nc5NC(c5ccc6c(c5)OCO6)C4)c3)c2cc1OC (stereo not given)
inactive: [1] 68.9% | [2] 76.8% | [3] 88.5% | [4] 76.9% | [5] 54% | [6] 55.3% | [7] 74.6% | [8] 46.8%

N#Cc1cn(Cc2ccc(Cl)cc2Cl)c(C(=O)c2ccc(Br)cc2)c1N
inactive: [1] 87.8% | [2] 108% | [3] 95.6% | [4] 98.8% | [5] 87.2% | [6] 101% | [7] 108% | [8] 99.3%

Nc1nc(-c2cccc([N+](=O)[O-])c2)c(N=Nc2ccc([N+](=O)[O-])cc2Cl)s1
active: [1] 4.47% | [2] -24.9% | [3] 6.11% | [5] 2.17% | [6] 0.397% | [8] 2.86%
inactive: [4] 13% | [7] 12.9%

CCn1c(SCC(=O)Nc2cccc(C(=O)/C=C/c3ccccc3Cl)c2)nc2ccccc2c1=O
inactive: [1] 81.3% | [2] 105% | [3] 98.6% | [4] 72.8% | [5] 17.1% | [7] 91% | [8] 85.3%
active: [6] -26.3%

COc1cc2oc(-c3cccc(N)c3)cc(=O)c2c(OC)c1OC
inactive: [1] 97.8% | [2] 116% | [3] 103% | [4] 112% | [5] 96.3% | [6] 111% | [7] 110% | [8] 103%

Source: PubChem BioAssay (NCI)
